# Measured values taken from paper PMC7862700, “An all-to-all approach to the identification of sequence-specific readers for epigenetic DNA modifications on cytosine”.
# Experiments:
# Assay in all cases: DAPPL (digital affinity profiling via proximity ligation, sequencing); 10 mM Tris-HCl pH 7.5, 50 mM NaCl, 1 mM DTT, 4% glycerol, room temperature, 30 min; GST-TFs on glutathione beads, 16-mer random dsDNA library, 0.1% formaldehyde crosslink after washing; high values mean tight binding
# FLI1 = molecular target: T1, FLI1 (Homo sapiens, UniProt Q01543 1-452); settings: protein: recombinant; tags: N-terminal GST; dsDNA, one strand shown
# T1 sequence: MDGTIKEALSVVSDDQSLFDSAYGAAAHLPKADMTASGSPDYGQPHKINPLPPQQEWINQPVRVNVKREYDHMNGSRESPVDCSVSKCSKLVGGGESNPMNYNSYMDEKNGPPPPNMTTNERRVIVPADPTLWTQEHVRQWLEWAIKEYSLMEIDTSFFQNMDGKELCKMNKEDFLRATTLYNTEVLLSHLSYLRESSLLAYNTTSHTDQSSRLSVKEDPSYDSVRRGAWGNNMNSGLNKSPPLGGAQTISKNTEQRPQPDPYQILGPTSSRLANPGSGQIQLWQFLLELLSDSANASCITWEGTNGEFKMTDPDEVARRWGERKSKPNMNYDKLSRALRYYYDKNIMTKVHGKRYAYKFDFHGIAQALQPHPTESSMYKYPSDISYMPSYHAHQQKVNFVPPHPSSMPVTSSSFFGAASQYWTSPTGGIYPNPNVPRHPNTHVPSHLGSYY
# In short: (§1)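 Sequencing on an Illumina NextSeq500 followed washing, crosslinking with 0.1% formaldehyde, proximity ligation (BsaI/T4 ligase, 1 h, 37 °C) and PCR amplification of pools that had been incubated for 30 min at room temperature with 200 nmole of a random double-stranded 16-mer DNA library in Tris/NaCl/DTT/glycerol buffer. Each pool held DNA-barcoded human transcription factors, expressed in yeast as GST fusions and captured on glutathione beads, plus a tag-only sample. Binding signal is a hexamer's read frequency for a factor divided by its frequency in the tag-only sample.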
# ELK1 = molecular target: T2, ELK1 (Homo sapiens, UniProt P19419 1-428); settings: protein: recombinant; tags: N-terminal GST; dsDNA, one strand shown
# T2 sequence: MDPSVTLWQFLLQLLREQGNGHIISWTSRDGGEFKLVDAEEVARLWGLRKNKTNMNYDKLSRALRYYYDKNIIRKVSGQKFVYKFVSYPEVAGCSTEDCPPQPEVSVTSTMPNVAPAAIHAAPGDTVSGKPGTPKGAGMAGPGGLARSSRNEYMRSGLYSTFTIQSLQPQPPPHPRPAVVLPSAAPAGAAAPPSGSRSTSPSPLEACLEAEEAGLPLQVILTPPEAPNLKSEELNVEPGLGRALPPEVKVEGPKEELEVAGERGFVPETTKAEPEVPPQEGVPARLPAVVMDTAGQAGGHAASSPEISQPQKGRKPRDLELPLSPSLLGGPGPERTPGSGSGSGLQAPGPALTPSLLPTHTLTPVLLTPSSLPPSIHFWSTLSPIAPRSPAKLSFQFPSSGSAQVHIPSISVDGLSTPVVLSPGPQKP
# In short: as §1
# GABPA = molecular target: T3, GABPA (Homo sapiens, UniProt Q06546 1-454); settings: protein: recombinant; tags: N-terminal GST; dsDNA, one strand shown
# T3 sequence: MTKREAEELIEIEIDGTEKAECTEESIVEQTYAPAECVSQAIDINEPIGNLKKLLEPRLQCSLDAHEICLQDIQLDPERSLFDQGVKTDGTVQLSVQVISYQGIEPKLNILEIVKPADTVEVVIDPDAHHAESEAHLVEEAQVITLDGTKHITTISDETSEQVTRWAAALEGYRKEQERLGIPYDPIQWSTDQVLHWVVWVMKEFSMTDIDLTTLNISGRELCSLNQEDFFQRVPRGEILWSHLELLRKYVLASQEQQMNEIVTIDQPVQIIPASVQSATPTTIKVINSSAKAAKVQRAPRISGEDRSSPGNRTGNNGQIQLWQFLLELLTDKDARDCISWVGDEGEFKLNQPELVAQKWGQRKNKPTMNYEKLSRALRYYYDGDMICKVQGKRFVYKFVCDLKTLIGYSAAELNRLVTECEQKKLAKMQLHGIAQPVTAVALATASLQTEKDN
# In short: as §1
# ERG = molecular target: T4, ERG (Homo sapiens, UniProt P11308 1-479); settings: protein: recombinant; tags: N-terminal GST; dsDNA, one strand shown
# T4 sequence: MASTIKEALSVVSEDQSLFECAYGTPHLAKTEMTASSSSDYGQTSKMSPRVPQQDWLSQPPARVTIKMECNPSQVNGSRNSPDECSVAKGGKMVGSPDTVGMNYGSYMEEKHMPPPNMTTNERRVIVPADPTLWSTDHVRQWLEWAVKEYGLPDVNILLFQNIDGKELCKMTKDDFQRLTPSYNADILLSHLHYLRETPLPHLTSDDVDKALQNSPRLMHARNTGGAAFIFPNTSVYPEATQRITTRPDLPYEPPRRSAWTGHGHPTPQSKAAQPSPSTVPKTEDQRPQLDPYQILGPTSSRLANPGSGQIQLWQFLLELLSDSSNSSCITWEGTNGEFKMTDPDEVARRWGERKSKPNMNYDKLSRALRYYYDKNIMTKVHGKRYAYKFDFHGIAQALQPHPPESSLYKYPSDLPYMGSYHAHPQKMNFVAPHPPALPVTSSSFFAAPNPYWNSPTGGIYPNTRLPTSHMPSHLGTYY
# In short: as §1
# ELF1 = ELF1 (Homo sapiens, UniProt P32519 1-619); settings: protein: recombinant; tags: N-terminal GST; dsDNA, one strand shown
# ELF1, sequence (P32519 whole entry): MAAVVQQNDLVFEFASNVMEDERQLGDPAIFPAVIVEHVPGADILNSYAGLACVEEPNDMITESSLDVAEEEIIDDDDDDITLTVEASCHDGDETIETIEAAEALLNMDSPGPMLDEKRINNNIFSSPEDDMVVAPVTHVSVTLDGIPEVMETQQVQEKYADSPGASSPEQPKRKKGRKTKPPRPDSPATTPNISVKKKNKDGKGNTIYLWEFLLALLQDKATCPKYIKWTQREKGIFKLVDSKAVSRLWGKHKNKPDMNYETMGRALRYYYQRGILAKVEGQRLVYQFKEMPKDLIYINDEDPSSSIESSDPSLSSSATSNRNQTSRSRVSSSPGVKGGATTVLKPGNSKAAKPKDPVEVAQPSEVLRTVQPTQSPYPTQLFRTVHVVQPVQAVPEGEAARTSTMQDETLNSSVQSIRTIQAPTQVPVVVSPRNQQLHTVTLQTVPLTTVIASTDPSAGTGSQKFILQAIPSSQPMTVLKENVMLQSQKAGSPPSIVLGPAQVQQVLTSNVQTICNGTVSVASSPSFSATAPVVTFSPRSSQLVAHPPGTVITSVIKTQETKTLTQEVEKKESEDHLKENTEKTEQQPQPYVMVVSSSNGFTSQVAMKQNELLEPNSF
# In short: as §1
# EHF = molecular target: T5, EHF (Homo sapiens, UniProt Q9NZC4 1-300); settings: protein: recombinant; tags: N-terminal GST; dsDNA, one strand shown
# T5 sequence: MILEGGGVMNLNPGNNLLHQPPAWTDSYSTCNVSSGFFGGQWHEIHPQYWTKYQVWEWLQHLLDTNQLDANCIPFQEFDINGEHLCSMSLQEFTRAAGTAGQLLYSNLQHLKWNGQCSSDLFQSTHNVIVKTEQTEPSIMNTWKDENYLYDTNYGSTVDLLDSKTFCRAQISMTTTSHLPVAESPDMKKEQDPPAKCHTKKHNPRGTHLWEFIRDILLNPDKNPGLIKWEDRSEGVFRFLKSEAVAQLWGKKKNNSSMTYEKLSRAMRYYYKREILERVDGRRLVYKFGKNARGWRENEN
# In short: as §1
# SPI1 = SPI1 (Homo sapiens, UniProt P17947 1-270); settings: protein: recombinant; tags: N-terminal GST; dsDNA, one strand shown
# In short: as §1
# SPIB = SPIB (Homo sapiens, UniProt Q01892 1-262); settings: protein: recombinant; tags: N-terminal GST; dsDNA, one strand shown
# SPIB, sequence (Q01892 whole entry): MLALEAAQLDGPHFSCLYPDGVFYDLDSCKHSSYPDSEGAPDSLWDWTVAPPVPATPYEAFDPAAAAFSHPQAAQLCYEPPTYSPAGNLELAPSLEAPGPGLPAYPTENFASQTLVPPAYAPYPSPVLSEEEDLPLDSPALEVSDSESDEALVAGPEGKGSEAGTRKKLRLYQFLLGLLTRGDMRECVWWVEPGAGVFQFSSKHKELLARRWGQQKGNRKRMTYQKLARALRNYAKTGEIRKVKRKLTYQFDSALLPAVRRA
# In short: as §1
# ELK3 = molecular target: T6, ELK3 (Homo sapiens, UniProt P41970 1-407); settings: protein: recombinant; tags: N-terminal GST; dsDNA, one strand shown
# T6 sequence: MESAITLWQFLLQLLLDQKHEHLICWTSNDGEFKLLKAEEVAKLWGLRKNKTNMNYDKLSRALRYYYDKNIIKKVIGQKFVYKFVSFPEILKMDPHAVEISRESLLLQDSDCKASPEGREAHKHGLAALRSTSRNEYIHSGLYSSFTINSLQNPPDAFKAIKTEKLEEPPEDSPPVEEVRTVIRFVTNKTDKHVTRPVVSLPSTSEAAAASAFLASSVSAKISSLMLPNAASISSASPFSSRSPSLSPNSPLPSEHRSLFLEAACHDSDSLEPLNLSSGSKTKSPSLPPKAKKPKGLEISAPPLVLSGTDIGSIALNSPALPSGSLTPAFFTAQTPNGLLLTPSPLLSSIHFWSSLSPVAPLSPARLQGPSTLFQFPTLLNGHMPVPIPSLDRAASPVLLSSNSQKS
# In short: as §1
# FEV = molecular target: T7, FEV (Homo sapiens, UniProt Q99581 1-238); settings: protein: recombinant; tags: N-terminal GST; dsDNA, one strand shown
# T7 sequence: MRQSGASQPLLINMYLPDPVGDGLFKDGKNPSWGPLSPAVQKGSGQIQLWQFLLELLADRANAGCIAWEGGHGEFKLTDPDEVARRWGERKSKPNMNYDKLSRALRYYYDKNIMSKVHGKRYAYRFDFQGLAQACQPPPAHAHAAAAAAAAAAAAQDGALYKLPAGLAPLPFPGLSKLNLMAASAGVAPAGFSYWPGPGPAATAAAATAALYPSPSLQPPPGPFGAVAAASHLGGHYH
# In short: as §1
# ETV5 = ETV5 (Homo sapiens, UniProt P41161 1-510); settings: protein: recombinant; tags: N-terminal GST; dsDNA, one strand shown
# ETV5, sequence (P41161 whole entry): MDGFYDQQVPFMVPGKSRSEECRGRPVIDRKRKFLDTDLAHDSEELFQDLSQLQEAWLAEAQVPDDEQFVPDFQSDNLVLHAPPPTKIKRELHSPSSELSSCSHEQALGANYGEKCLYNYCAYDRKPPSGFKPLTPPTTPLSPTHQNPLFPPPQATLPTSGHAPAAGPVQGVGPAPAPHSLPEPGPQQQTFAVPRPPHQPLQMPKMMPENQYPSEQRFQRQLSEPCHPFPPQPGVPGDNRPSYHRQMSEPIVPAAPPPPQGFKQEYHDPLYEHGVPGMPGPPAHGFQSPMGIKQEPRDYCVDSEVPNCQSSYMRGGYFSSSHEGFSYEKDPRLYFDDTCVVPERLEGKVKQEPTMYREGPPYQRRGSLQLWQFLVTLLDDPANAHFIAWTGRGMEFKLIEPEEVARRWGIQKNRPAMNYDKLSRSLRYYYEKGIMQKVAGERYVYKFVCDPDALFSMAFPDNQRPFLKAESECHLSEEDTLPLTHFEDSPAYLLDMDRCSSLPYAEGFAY
# In short: as §1
# HSF1 = HSF1 (Homo sapiens, UniProt Q00613 1-529); settings: protein: recombinant; tags: N-terminal GST; chain copies: 3; dsDNA, one strand shown
# HSF1, sequence (Q00613 whole entry): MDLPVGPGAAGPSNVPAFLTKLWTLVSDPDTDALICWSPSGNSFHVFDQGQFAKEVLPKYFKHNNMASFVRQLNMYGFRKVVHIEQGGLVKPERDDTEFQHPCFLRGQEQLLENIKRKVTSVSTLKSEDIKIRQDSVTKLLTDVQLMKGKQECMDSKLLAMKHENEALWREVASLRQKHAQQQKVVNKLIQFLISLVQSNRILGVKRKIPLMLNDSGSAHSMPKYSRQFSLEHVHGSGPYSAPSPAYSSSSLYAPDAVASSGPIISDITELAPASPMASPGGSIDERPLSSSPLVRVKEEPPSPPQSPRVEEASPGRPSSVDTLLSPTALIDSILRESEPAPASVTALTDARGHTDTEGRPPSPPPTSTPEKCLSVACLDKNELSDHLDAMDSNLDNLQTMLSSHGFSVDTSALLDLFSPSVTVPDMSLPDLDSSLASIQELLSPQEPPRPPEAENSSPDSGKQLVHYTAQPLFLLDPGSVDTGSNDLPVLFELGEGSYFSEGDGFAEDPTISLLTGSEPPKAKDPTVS
# In short: as §1
# SPIC = molecular target: T8, SPIC (Homo sapiens, UniProt Q8N5J4 1-248); settings: protein: recombinant; tags: N-terminal GST; dsDNA, one strand shown
# T8 sequence: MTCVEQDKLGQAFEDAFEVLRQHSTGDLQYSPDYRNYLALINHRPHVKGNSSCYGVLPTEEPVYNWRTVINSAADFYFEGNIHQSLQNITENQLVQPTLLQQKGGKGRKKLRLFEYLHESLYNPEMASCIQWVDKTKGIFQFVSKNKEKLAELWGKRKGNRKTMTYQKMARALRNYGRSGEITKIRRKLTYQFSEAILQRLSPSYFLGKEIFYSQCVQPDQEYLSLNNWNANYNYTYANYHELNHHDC
# In short: as §1
# ELF4 = ELF4 (Homo sapiens, UniProt Q99607 1-663); settings: protein: recombinant; tags: N-terminal GST; dsDNA, one strand shown
# ELF4, sequence (Q99607 whole entry): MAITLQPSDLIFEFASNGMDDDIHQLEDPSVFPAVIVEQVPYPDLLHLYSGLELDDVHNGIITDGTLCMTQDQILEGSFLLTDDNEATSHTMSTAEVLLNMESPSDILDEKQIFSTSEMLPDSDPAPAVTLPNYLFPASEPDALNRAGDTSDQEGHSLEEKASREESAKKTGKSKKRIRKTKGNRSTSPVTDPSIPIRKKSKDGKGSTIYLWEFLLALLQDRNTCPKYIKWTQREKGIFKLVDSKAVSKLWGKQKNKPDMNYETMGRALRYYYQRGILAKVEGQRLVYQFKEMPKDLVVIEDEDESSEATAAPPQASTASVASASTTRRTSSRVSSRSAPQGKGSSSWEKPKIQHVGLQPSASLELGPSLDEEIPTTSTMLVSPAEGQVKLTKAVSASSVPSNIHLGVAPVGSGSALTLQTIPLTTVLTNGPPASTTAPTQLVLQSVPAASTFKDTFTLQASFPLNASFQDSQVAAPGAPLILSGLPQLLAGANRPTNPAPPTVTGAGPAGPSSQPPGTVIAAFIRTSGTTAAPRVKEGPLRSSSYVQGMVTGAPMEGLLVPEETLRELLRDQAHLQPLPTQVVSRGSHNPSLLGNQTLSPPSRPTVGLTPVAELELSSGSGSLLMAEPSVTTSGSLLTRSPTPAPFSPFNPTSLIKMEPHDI
# In short: as §1
# ELK4 = molecular target: T9, ELK4 (Homo sapiens, UniProt P28324-2 1-405); settings: protein: recombinant; tags: N-terminal GST; dsDNA, one strand shown
# T9 sequence: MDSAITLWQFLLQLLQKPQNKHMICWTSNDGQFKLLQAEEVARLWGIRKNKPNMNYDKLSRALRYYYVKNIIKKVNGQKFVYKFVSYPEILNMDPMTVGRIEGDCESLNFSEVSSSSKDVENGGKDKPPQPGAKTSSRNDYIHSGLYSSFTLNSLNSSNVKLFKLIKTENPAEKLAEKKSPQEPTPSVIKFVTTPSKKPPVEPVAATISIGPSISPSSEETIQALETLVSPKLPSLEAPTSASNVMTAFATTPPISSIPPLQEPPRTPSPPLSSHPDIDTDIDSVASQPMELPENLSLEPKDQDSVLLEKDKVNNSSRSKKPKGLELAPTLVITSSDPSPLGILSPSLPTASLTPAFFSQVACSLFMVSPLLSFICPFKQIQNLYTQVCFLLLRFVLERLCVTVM
# In short: as §1
# ETV2 = molecular target: T10, ETV2 (Homo sapiens, UniProt O00321 1-342); settings: protein: recombinant; tags: N-terminal GST; dsDNA, one strand shown
# T10 sequence: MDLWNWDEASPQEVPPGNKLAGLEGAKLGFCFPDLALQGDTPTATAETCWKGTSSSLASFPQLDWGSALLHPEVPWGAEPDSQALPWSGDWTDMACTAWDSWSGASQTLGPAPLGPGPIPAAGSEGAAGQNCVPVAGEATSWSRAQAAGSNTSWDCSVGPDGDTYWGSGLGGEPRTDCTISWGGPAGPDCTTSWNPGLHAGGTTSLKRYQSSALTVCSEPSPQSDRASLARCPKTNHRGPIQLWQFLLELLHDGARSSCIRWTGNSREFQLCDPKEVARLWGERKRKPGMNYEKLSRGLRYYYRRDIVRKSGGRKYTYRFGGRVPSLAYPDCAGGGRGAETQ
# In short: as §1
# ELF3 = molecular target: T11, ELF3 (Homo sapiens, UniProt P78545 1-371); settings: protein: recombinant; tags: N-terminal GST; dsDNA, one strand shown
# T11 sequence: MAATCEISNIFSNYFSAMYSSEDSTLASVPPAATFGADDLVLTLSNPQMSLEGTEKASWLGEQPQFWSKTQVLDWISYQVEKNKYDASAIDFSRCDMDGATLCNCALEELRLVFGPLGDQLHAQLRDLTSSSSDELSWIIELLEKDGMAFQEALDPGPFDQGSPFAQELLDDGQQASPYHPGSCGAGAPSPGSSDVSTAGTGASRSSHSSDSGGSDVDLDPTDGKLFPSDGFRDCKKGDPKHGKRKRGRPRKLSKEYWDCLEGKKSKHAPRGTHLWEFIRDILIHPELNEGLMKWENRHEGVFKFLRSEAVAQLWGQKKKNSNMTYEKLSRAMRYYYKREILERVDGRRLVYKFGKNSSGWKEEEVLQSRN
# In short: as §1
# CRX = CRX (Homo sapiens, UniProt O43186 1-299); settings: protein: recombinant; tags: N-terminal GST; dsDNA, one strand shown
# CRX, sequence (O43186 whole entry): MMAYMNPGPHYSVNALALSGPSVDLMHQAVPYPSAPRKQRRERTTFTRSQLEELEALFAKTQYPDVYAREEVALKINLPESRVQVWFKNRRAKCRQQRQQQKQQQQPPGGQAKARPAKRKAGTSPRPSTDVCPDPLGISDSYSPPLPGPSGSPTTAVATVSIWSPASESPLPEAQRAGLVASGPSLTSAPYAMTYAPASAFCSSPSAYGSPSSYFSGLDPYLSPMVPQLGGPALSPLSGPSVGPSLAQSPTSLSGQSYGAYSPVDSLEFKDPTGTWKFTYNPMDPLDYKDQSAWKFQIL
# In short: as §1
# ETV1 = ETV1 (Homo sapiens, UniProt P50549 1-477); settings: protein: recombinant; tags: N-terminal GST; dsDNA, one strand shown
# ETV1, sequence (P50549 whole entry): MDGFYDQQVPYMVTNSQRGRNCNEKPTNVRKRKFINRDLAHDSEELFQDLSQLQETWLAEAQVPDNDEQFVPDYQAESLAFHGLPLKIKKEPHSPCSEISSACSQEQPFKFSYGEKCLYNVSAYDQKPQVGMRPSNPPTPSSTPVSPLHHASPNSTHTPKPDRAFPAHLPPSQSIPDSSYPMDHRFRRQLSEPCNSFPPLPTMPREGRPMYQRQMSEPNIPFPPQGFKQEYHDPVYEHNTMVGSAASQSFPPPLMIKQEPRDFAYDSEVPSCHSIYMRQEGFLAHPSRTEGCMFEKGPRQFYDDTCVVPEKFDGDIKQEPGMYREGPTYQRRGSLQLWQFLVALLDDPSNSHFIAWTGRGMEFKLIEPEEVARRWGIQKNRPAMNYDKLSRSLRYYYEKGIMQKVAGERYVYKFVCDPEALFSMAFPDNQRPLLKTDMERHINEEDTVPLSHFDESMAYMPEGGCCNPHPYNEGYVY
# In short: as §1
sequence,measurement,setting,value
ACTTAT,binding signal,FLI1,"1.4 fold enrichment (6-mer frequency, TF over GST control)"
same,binding signal,ELK1,"1.4 fold enrichment (6-mer frequency, TF over GST control)"
same,binding signal,GABPA,"1.47 fold enrichment (6-mer frequency, TF over GST control)"
same,binding signal,ERG,"1.37 fold enrichment (6-mer frequency, TF over GST control)"
same,binding signal,ELF1,"1.46 fold enrichment (6-mer frequency, TF over GST control)"
same,binding signal,EHF,"1.41 fold enrichment (6-mer frequency, TF over GST control)"
same,binding signal,SPI1,"1.39 fold enrichment (6-mer frequency, TF over GST control)"
same,binding signal,SPIB,"1.38 fold enrichment (6-mer frequency, TF over GST control)"
same,binding signal,ELK3,"1.5 fold enrichment (6-mer frequency, TF over GST control)"
same,binding signal,FEV,"1.34 fold enrichment (6-mer frequency, TF over GST control)"
same,binding signal,ETV5,"1.32 fold enrichment (6-mer frequency, TF over GST control)"
same,binding signal,HSF1,"1.73 fold enrichment (6-mer frequency, TF over GST control)"
same,binding signal,SPIC,"1.5 fold enrichment (6-mer frequency, TF over GST control)"
same,binding signal,ELF4,"1.35 fold enrichment (6-mer frequency, TF over GST control)"
same,binding signal,ELK4,"1.53 fold enrichment (6-mer frequency, TF over GST control)"
same,binding signal,ETV2,"1.35 fold enrichment (6-mer frequency, TF over GST control)"
same,binding signal,ELF3,"1.27 fold enrichment (6-mer frequency, TF over GST control)"
same,binding signal,CRX,"2.2 fold enrichment (6-mer frequency, TF over GST control)"
same,binding signal,ETV1,"1.42 fold enrichment (6-mer frequency, TF over GST control)"
